The list is not random: actives were taken first. Their share in the collection is about 8%.
Marburg entry inh: qHTS for inhibitors of binding or entry into cells for Marburg Virus | Marburg virus pseudotyped entry inhibition, cell reporter | Potency, µM (top dose mostly 37.8 µM), for inactives: top-dose activity change, negative = inhibition, hits mostly inhibitors | 1.8% of 300,000 active; calls by dose curve; tested in HEK293 cells; note: potency is the fitted concentration of half-maximal effect; % is set by controls: 0 for no effect and ±100 for the full control effect
HCMV inh: qHTS Assay for inhibitors of the human cytomegalovirus (HCMV); HFF cells, HCMV-luciferase reporter, 72 h; hits give low values; activity change, negative = inhibition, % at 57.5 µM; 4.5% of 410,000 active; in the data active = activity change below about -60%; inconclusive = no clear call, values can overlap the other calls; inactive = above about -39%; note: % is set by controls: 0 for no effect and ±100 for the full control effect
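HFF cells seeded 16 h at 37C, treated with compounds, infected with luciferase-reporter HCMV at MOI 1 PFU/cell; luciferase read at 72 h post infection, normalized to buffer-only and Salinomycin controls.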
SARS PLpro yeast-1: qHTS of Yeast-based Assay for SARS-CoV PLP | S. cerevisiae expressing SARS-CoV PLpro, growth rescue | Potency, µM (doses to about 32.9 µM), for inactives: top-dose activity, positive = growth rescue, hits mostly activators | 0.19% of 330,000 active; calls by dose curve; note: potency is the fitted concentration of half-maximal effect; 0% is about no effect; nearly all actives have a fitted effect of over 55% in size
HCV inhibitor: qHTS Assay for Inhibitors of Hepatitis C Virus (HCV). Potency, µM (doses to about 41.8 µM), for inactives: at the top dose activity change, negative = inhibition, usual class: inhibitors. AID 651820, 2012. 3.4% of 340,000 active. Huh7.5.1 HCVcc-Cre infection, luciferase reporter, 44 h; active = well fitted inhibition curve with a large enough effect; inconclusive = small, poorly fitted or top-dose-only effect, or another doubt; inactive = no such curve, though single readings can be large or run the other way; note: potency is the fitted concentration of half-maximal effect; % is set by controls: 0 for no effect and ±100 for the full control effect
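Cells seeded at 1,000/well and cultured 4 h, then compounds added followed by HCVcc-Cre virus (~0.5 moi). After 44 h further culture, luciferase substrate was added, plates held 15 min at room temperature, and luminescence read for 15 sec.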
LASV entry inh: qHTS for Inhibitors of binding or entry into cells for Lassa Virus; Lassa virus pseudotype entry inhibition, cell reporter; Potency, µM (top dose mostly 37.9 µM), for inactives: at the top dose activity change, negative = inhibition, usual class: inhibitors; 1.2% of 300,000 active; calls by dose curve; tested in HEK293 cells; note: potency is the fitted concentration of half-maximal effect; % is set by controls: 0 for no effect and ±100 for the full control effect; nearly all actives have a fitted effect of over 50% in size
FMDV inh: High Throughput Screening for Foot and Mouth Disease Virus Antivirals | 1.2% of 410,000 active | FMDV antiviral cell-based qHTS | Potency, µM (titrated, usually from 57.9 µM), inactives show at the highest dose activity change, negative = inhibition, hits mostly inhibitors; calls by dose curve; tested in HEK293T cells; note: read-out not given here; potency is the fitted concentration of half-maximal effect; % is set by controls: 0 for no effect and ±100 for the full control effect; nearly all actives have a fitted effect of over 45% in size
SARS PLpro yeast-2: qHTS of Yeast-based Assay for SARS-CoV PLP: Hit Validation; AID 652038, 2013; yeast expressing SARS-CoV PLpro, growth phenotype rescue; calls only; shares compounds with SARS PLpro yeast-1; 19% of 1,000 active; call rule not given here
Active calls of the source: *; ! = a repeat was not active; [ ] = dose if it differs, or a comment.

Screening Cc1cccc(NC(=O)Cn2c(=O)n(CCCCCC(=O)NCc3ccc4c(c3)OCO4)c(=O)c3sccc32)c1 returned Marburg entry inh inconclusive, HCMV inh -22, LASV entry inh 3%[46.1 µM] and FMDV inh -4%.
COC(=O)c1c(NC(=O)CSc2nccn2C)sc(C)c1C was read as Marburg entry inh -11%, HCMV inh -3, SARS PLpro yeast-1 8%, HCV inhibitor inconclusive, LASV entry inh 22% and FMDV inh -5%.
For COc1ccc(-c2nc(CCNC(=O)c3c(F)cccc3Cl)cs2)cc1 the results were HCMV inh inconclusive, LASV entry inh -18%[46.1 µM] and FMDV inh -23%.
`Cn1c2cc(C#N)sc2c2cnn(Cc3ccc(F)cc3)c(=O)c21` gave HCMV inh 11, SARS PLpro yeast-1 5.6µM*!, FMDV inh -15% and SARS PLpro yeast-2 inactive.
Screening O=C(NNC(=O)c1cc(Cl)ccc1O)c1ccc(NS(=O)(=O)c2cccs2)cc1 returned Marburg entry inh 0%, HCMV inh -2, SARS PLpro yeast-1 inconclusive, HCV inhibitor -10%, LASV entry inh 1%, FMDV inh -6% and SARS PLpro yeast-2 inconclusive.
Screening Brc1ccc(OCc2nc(-c3ccccn3)n[nH]2)cc1 returned Marburg entry inh -26%, HCMV inh 58, SARS PLpro yeast-1 inconclusive, HCV inhibitor inconclusive, LASV entry inh -27%, FMDV inh -1% and SARS PLpro yeast-2 active.
CC(OC(=O)c1cccc(-n2cnnn2)c1)C(=O)c1ccccc1 (centres undefined) was read as Marburg entry inh 21%[46.1 µM], HCMV inh 19, SARS PLpro yeast-1 inconclusive, HCV inhibitor -4%, LASV entry inh 3%, FMDV inh -12% and SARS PLpro yeast-2 inactive.
`COc1ccc(N2CCN(C(=O)c3cccc(-n4c(C)nc5cccnc54)c3)CC2)cc1` gave HCMV inh 0, LASV entry inh 5%[46.1 µM] and FMDV inh inconclusive.
CN(C)c1ccc(C(C(=O)NCC2CCCO2)N(Cc2ccccc2)C(=O)c2snc(C(N)=O)c2N)cc1 (centres undefined) was read as Marburg entry inh inconclusive, HCMV inh -17, SARS PLpro yeast-1 2%, HCV inhibitor -6%, LASV entry inh inconclusive and FMDV inh 3%.
For CCN1[C@@H]2c3cccc(=O)n3C[C@H]1[C@H](CO)[C@H]2C(=O)OC the results were HCMV inh -5.
`COc1cc(/C=C/C(=O)O)ccc1OS(=O)(=O)c1cc(Br)ccc1C` gave HCMV inh -7, SARS PLpro yeast-1 10µM*, HCV inhibitor 19%, FMDV inh -9% and SARS PLpro yeast-2 inactive.
Screening O=C(CN1CCN(c2ncccn2)CC1)Nc1ccccc1-n1cccc1 returned Marburg entry inh inconclusive, HCMV inh -21, SARS PLpro yeast-1 14µM*, HCV inhibitor 3%, LASV entry inh -16% and SARS PLpro yeast-2 inactive.
`COc1ccc(/C=N\NC(=O)c2cc(O)c(O)c(O)c2)cc1CN1CCN(c2ccc(F)cc2)CC1` gave Marburg entry inh -9%, HCMV inh -27, SARS PLpro yeast-1 13µM*, HCV inhibitor inconclusive, LASV entry inh 1%, FMDV inh -14% and SARS PLpro yeast-2 active.
For Cc1onc(-c2ccccc2)c1C(=O)NC(=S)NNC(=O)c1ccncc1 the results were Marburg entry inh -15%, HCMV inh 4, SARS PLpro yeast-1 13µM*, HCV inhibitor inconclusive, LASV entry inh -3%, FMDV inh 1% and SARS PLpro yeast-2 inactive.
Screening C=CCc1cccc(/C=N/NC(=O)C(C)Nc2ccc(C)cc2)c1O (centres undefined) returned Marburg entry inh inconclusive, HCMV inh -89*, SARS PLpro yeast-1 inconclusive, HCV inhibitor 10µM*, LASV entry inh inconclusive, FMDV inh inconclusive and SARS PLpro yeast-2 inactive.
Screening O=c1oc2ccccc2c(N2CCN(c3ccc(F)cc3)CC2)c1CN1CCCC1 returned Marburg entry inh inconclusive, HCMV inh -20, LASV entry inh -31%[46.1 µM] and FMDV inh -6%.
`CN(C)c1cccc(C(=O)N/N=C/c2ccsc2)c1` gave Marburg entry inh inconclusive, HCMV inh 37, SARS PLpro yeast-1 20µM*, HCV inhibitor 30%, LASV entry inh inconclusive, FMDV inh -9% and SARS PLpro yeast-2 inactive.
Screening c1ccc(Oc2nc(NC3CCCCC3)c3[nH]cnc3n2)cc1 returned FMDV inh -8%.
CCC[C@H]1[C@@H](N(C)C)CC[C@@]23CCCN2C(=O)CCC[C@@H]13 was read as HCMV inh 30.
For COc1cc(NC(=O)Cn2c(C)cc3ccccc3c2=O)cc(OC)c1OC the results were Marburg entry inh -28%[46.1 µM], HCMV inh 4, SARS PLpro yeast-1 13µM*, HCV inhibitor 11%, LASV entry inh inconclusive, FMDV inh -17% and SARS PLpro yeast-2 inactive.
For CCn1cc(C(=O)NCCCOC(C)C)c(=O)c2cc(S(=O)(=O)N3CCc4ccccc4C3)ccc21 the results were Marburg entry inh 0%[46.1 µM], HCMV inh -27, LASV entry inh -11%[46.1 µM] and FMDV inh 2%.
For CNC(=O)/C(C#N)=C\c1cc(C)n(-c2ccc(N3CCOCC3)cc2)c1C the results were Marburg entry inh inconclusive, HCMV inh -13, SARS PLpro yeast-1 1%, HCV inhibitor 3%, LASV entry inh -6%[46.1 µM] and FMDV inh -14%.
CN(C)c1ccc(/C=N\NC(=S)SCN2C(=O)C3CCC(C)(C2=O)C3(C)C)cc1 (centres undefined) was read as Marburg entry inh -15%[46.1 µM], HCMV inh -13, SARS PLpro yeast-1 13µM*, HCV inhibitor inconclusive, LASV entry inh inconclusive, FMDV inh 16% and SARS PLpro yeast-2 active.
Screening CN1/C(=C\C(=S)NC(=O)c2ccccc2Cl)C(C)(C)c2ccccc21 returned Marburg entry inh inconclusive, HCMV inh -84*, SARS PLpro yeast-1 inconclusive, HCV inhibitor inconclusive, LASV entry inh 6%, FMDV inh -14% and SARS PLpro yeast-2 active.

High-throughput results (PubChem BioAssay)
